Structures can show the parent of a compound that is named as a salt.
tested on: DU145; experiment: Euclidean distance of Cell Painting phenotypic profile (signed KS, 77 features) to DMSO centroid (dimensionless distance); 5 or 10 uM (library dependent); higher = stronger phenotypic change vs DMSO (phenoactivity); details: 48 h
Method in brief: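 Phenoactivity is defined as the Euclidean distance from a compound profile to the median vehicle profile. Each profile comprised 77 Harmony features, scored as signed Kolmogorov-Smirnov statistics versus same-plate vehicle wells, then plate-position corrected, correlation-weighted and replicate-averaged at the top dose. Five cancer lines and one healthy fibroblast line were exposed to library compounds for 48 h at 10 or 5 uM (0.1% DMSO final).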

Structure (SMILES) | Euclidean distance
O=C1c2cccc(O)c2C(=O)c2c(O)cccc21 [Danthron] | 1.19
Cc1c(-c2cnccn2)ssc1=S [Oltipraz] | 0.666
CO[C@H]1/C=C/O[C@@]2(C)Oc3c(C)c(O)c4c(O)c(c(/C=N/N5CCN(C)CC5)c(O)c4c3C2=O)NC(=O)/C(C)=C\C=C\[C@H](C)[C@H](O)[C@@H](C)[C@@H](O)[C@@H](C)[C@H](OC(C)=O)[C@@H]1C [Rifampin] | 1.44
C/C(=N\NC(=S)N1CCC1)c1ccccn1 | 3.44
Cc1nnc(SCC2=C(C(=O)O)N3C(=O)[C@@H](NC(=O)Cn4cc(Cl)c(=O)c(Cl)c4)[C@H]3SC2)s1 [Cefazedone] | 0.667
CC(=O)OCC[N+](C)(C)C [Acetylcholine iodide] | 0.869
CCCC(=O)Nc1cccc(NC(=O)c2ccccc2Br)c1 | 1.04
Nc1ncn([C@@H]2O[C@H](CO)[C@@H](O)[C@H]2O)c(=O)n1 [Azacitidine] | 1.92
O=C(/C=C/C#Cc1cccc(NS(=O)(=O)c2ccccc2)c1)NO [Oxamflatin] | 2.81
CNCCc1ccccn1 [Betahistine mesylate] | 1.17
COc1ccc2cc([C@H](C)C(=O)O)ccc2c1 [Naproxen] | 1.05
OCC(O)CN1CCN(c2ccccc2)CC1 (centres undefined) [Dropropizine] | 1.39
C=CC(=O)Nc1cccc(Nc2nc(Nc3ccc(N4CCN(C(C)=O)CC4)cc3OC)ncc2C(F)(F)F)c1 | 0.799
C/C(=C\c1ccc(C(=O)O)cc1)c1ccc2c(c1)C(C)(C)CCC2(C)C [TTNPB (Arotinoid Acid)] | 1.07
COc1cc2nc(N3CCN(C(=O)C4CCCO4)CC3)nc(N)c2cc1OC (centres undefined) [Terazosin HCl] | 0.618
C=C1/C(=C\C=C2/CCC[C@]3(C)[C@@H]([C@H](C)CCCC(C)C)CC[C@@H]23)C[C@@H](O)C[C@@H]1O [Alfacalcidol] | 6.28
COc1ncc(-c2ccc3nccc(-c4ccnnc4)c3c2)cc1NS(=O)(=O)c1ccc(F)cc1F | 2.84

Structure (SMILES) | Euclidean distance
CNC(=O)CN(CCN(CCN(CC(=O)[O-])CC(=O)NC)CC(=O)[O-])CC(=O)[O-].O.[Gd+3] [Gadodiamide Hydrate] | 1.3
CC(C)Cc1ccc(C(C)C(=O)O)cc1 (centres undefined) [Ibuprofen] | 0.996
O=C1[C@H]2CCCC[C@H]2C(=O)N1CCCCN1CCN(c2nsc3ccccc23)CC1 [Perospirone hydrochloride] | 1.08
CC(=O)Oc1cc(C(C)C)c(OCCN(C)C)cc1C [Moxisylyte hydrochloride] | 1.83
OCc1cc([C@@H](O)CNCCCCCCOCCOCc2c(Cl)cccc2Cl)ccc1O [Vilanterol Trifenate] | 1.38
CC[C@H]1OC(=O)[C@H](C)[C@@H](O[C@H]2C[C@@](C)(OC)[C@@H](O)[C@H](C)O2)[C@H](C)[C@@H](O[C@@H]2O[C@H](C)C[C@H](N(C)C)[C@H]2O)[C@](C)(O)C[C@@H](C)CN(C)[C@H](C)[C@@H](O)[C@]1(C)O [Azithromycin] | 1.38
CN(C)C1CCN(C(=O)c2ccc(NC(=O)Nc3ccc(-c4nc(N5CCOCC5)nc(N5CCOCC5)n4)cc3)cc2)CC1 | 1.98
O=C(O)C1(C(=O)O)CCC1.[NH2-].[NH2-].[Pt+2] [Carboplatin] | 2.65
O=C(N/N=C/c1ccc(O)c(O)c1)c1cc2ccccc2cc1O [Dynasore] | 0.791
C[C@@H](NC(=O)c1ncnc(N)c1Cl)c1ncc(C(=O)Nc2cc(C(F)(F)F)c(Cl)cn2)s1 | 1.59
CCCC(CCC)C(=O)O [Valproic acid sodium salt (Sodium valproate)] | 0.534
Clc1ccc(C(Cn2ccnc2)OCc2csc3c(Cl)cccc23)c(Cl)c1 (centres undefined) [Sertaconazole nitrate] | 1.2
Cc1cc(Nc2ccc(NC(=O)c3ccc(Nc4ccnc5ccccc45)cc3)cc2)nc(N)n1 | 1.42
C=C1/C(=C\C=C2/CCC[C@]3(C)[C@@H]([C@H](C)/C=C/[C@@H](O)C4CC4)CC[C@@H]23)C[C@@H](O)C[C@@H]1O [Calcipotriene] | 0.941
CONC(=O)c1ccccc1Nc1cc(Nc2cc(C)nn2C(C)C)ncc1Cl | 1.33
O=C1OC2(c3ccc(O)cc3Oc3cc(O)ccc32)c2ccccc21 [Fluorescein] | 0.83
C[C@H]1[C@H](NC(=O)/C(=N\OC(C)(C)C(=O)O)c2csc(N)n2)C(=O)N1S(=O)(=O)O [Aztreonam] | 1.05

— the supplement of paper PMC10127200
